# Reference: PubChem BioAssay (NCI)
# About 83,000 compounds went through this panel and 20% of them were active in at least one assay; those are over-represented in the sample as a whole.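 Percent growth is the endpoint: 0 to 100 indicates growth inhibition (40 means 60% inhibition), 0 means no net growth, and negative values indicate cell death.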 Unmarked numbers belong to inactive results. The source made the active and inactive calls.
# System: U251 CNS
# Experiment: NCI-60 one-dose screen, 48 h (100 = growth as untreated, 0 = no growth, -100 = all killed)
# Details: 1 µM
# Experimental: Growth inhibition of the U251 human tumor cell line is measured as a screen for anti-cancer activity. Cells are grown in 96 well plates and exposed to the test compound for 48 hours. Compounds are tested at a single concentration, which is 10^-5 M for most compounds. The reported endpoint is percent growth (GI% or GIPRCNT), where numbers from 0 - 100% represent growth inhibition, and numbers from -100% - 0 represent cell death. For example, a value of 40 represents 60% growth inhibition. A value of 0 means no net growth occurred over the course of the experiment. A value of -40 indicates 40% of cells at the beginning of the experiment died by the end of the experiment. A value of -100 means all cells are dead at the end of the experiment.
# NCI-60 Human Tumor Cell Lines Screen was performed using the standard one-dose NCI protocol, which is described in more detail at https://dtp.cancer.gov/discovery_development/nci-60/default.htm.
# Compounds with GIPRCNT values below 10 were considered active. Activity score was based on GIPRCNT using the following formula: […]
# Score is 0 for GIPRCNT values of 100 or above, 50 for GIPRCNT values of 0, and 100 for GIPRCNT values of -100.
row,Structure (SMILES),growth [%]
1,CC/C(=C(/c1ccc(O)cc1)c1ccc(OCCN(C)C(=O)CCOCCNC(=O)Cc2ccc3c(c2)CN([C@@H]2CCC(=O)NC2=O)C3=O)cc1)c1ccccc1,96.2

# Same assay, conditions: 10 µM
row,Structure (SMILES),growth [%]
1,CC/C(=C(/c1ccc(O)cc1)c1ccc(OCCN(C)C(=O)CCOCCNC(=O)Cc2ccc3c(c2)CN([C@@H]2CCC(=O)NC2=O)C3=O)cc1)c1ccccc1,92.6

# Same assay, conditions: 10 µM unless noted
row,Structure (SMILES),growth
1,Clc1ccc(CNc2nc(SCCN3CCOCC3)nc3c2cnn3CC(Cl)c2ccc(Br)cc2)cc1 (stereo not given),38.3%
2,O=C(O)CC1S/C(=N/N=C/c2nc3ccccc3s2)NC1=O (stereo not given),89.8%
3,C[C@H]1[C@@H](CC(=O)N[C@@H](Cc2coc3ccccc23)B(O)O)O[C@@H]2OC3(C)CC[C@H]4[C@H](C)CC[C@@H]1[C@@]24O3,25.2%
4,N#CC1=C(c2cccs2)Nc2c(c(-c3ccccc3)nn2-c2ccccc2)C12C(=O)Nc1ccc(Br)cc12 (stereo not given),-47.8% (active)
5,O=C(c1cc2cc(OCCCN3CCC3)ccc2[nH]1)N1C[C@@H](CCl)c2c1cc(OCc1ccccc1)c1ccccc21,-80.7% (active)
6,COc1ccc2[nH]c(O)c(N=Nc3nc(-c4ccccc4)cs3)c2c1,-31% (active)
7,COc1ccccc1/C=C/c1cccc(NC(=S)NCCCCN(C)C)c1,-64.7% (active)
8,COc1ccc(-c2cc(-c3cc(C(C)C)c(O)cc3C)nn2-c2ccc(S(N)(=O)=O)cc2)cc1,14.4%
9,CN(C)c1ccc(/C=C/c2n(Cc3ccc4ccccc4c3)c3ccccc3[n+]2Cc2ccc3ccccc3c2)cc1,-67.5% (active)
10,C/C(=N/O)c1ccc(NC(=O)CSc2nnc(-c3ccc4nc(-c5ccc(Cl)cc5)[nH]c4c3)o2)cc1,-58.8% (active)
11,COc1c(B(O)O)cc(F)cc1-c1nc2ccc3[nH]ncc3c2c2c1COCC2,45.4%
12,COc1cc(CNC(=O)[C@]23CCC(C)(C)CC2C2=CCC4[C@@]5(C)CCC(OC(C)=O)C(C)(C)C5CC[C@@]4(C)[C@]2(C)CC3)ccc1OCc1cn(-c2ccc(Cl)cc2Cl)nn1 (stereo not given in full),104%
13,O=C(CSc1nc2sc3c(c2c(=O)n1-c1ccc(Cl)cc1)CCCC3)NNC(=O)c1ccc(F)cc1,37.8%
14,COc1ccc(N=Nc2c(N)nn3c(-c4ccc5c(c4)C=S=C5)ccnc23)cc1,34.5%
15,COc1ccc(N=Nc2c(N)nn3c(N)c(C#N)c(-c4ccc(C)cc4)nc23)cc1,74.4%
16,Cc1ccc2nc(NC(=O)Nc3cccc(Cl)c3)sc2c1,111%
17,CN1CCN(C(=O)Oc2cc3c(c4ccccc24)[C@H](CCl)CN3C(=O)c2cc3cc(OCCCN4CCC4)ccc3[nH]2)[C@H]2CSSC[C@H]21,6.86% (active)
18,COc1ccc(C(=O)c2cc(C(C)=O)c3c(C)cc(C)cn23)cc1,32.4%
19,FC(F)(F)c1cc2c(Cl)ncnc2n1CCN1CCCCC1,81.8%

row,Structure (SMILES),growth
1,C#CCN(C)CCCOc1ccc(N(C)C(=O)c2cc(C(C)C)c(O)cc2O)cc1Cl,11.4%
2,COc1ccc2c(c1)C(Sc1ccc(Br)cc1)c1c(nc(N)c(C#N)c1N)O2 (stereo not given),77.2%
3,COc1ccc2[nH]c(O)c(N=NC(=O)c3ccc4nc(-c5ccc(Cl)cc5)[nH]c4c3)c2c1,-30.5% (active)
4,COc1cccc(NC(=O)c2ccc(NC(=O)CCl)s2)c1,-39.9% (active)
5,OC1CCC(Cn2c(C(F)(F)F)cc3c(Cl)ncnc32)CC1 (stereo not given),11.6%
6,O=C(/C=C1\C(=O)N(Cc2ccccc2)c2ccccc21)c1cc2ccccc2oc1=O,98.4%
7,COC(=O)c1c(C(=O)OC)c2ccc3c4ccccc4ccc3n2c1C(=O)OC,97.1%
8,Cc1nn(-c2ccccc2)c2nc(C)n(C(=O)N/N=C/c3cccc([N+](=O)[O-])c3)c(=O)c12,93.1%
9,Cc1ccc2c(c1)/C(=C/C(=O)c1cc3ccccc3oc1=O)C(=O)N2,73.9%
10,Nc1nn2c(-c3cc4cc(Br)ccc4oc3=O)ccnc2c1N=Nc1ccc(Br)cc1,6.85% (active)
11,O=C(CSc1nnc(-c2ccc(-c3nc4ccc(Cl)cc4[nH]3)cc2)o1)Nc1ccc(Br)cc1,-89.8% (active)
12,COc1ccc(OC)c(Cn2cc(C#N)c(N)c2C(=O)c2ccc(Br)cc2)c1,26.3%
13,N#CCc1nnc(NC(=O)c2ccc(-n3c(=O)[nH]c4ccccc4c3=O)cc2)s1,106%
14,O=C(CSc1nnc(-c2ccc(-c3nc4ccccc4[nH]3)cc2)o1)Nc1ccc(Cl)cc1,-75.4% (active)
15,OCCn1cc(-c2nc3ccc4[nH]ncc4c3c3c2CCCC3)cn1,51.2%
16,FC(F)(F)CN1CCN(CCn2c(C(F)(F)F)cc3c(Cl)ncnc32)CC1,-12.6% (active)
17,COc1ccc2[nH]c(=O)c(CSc3ccccc3Nc3nccc(-c4ccc(Cl)cc4)n3)cc2c1,37.8%
18,COc1ccc(N=Nc2c(N)nn3c(-c4ccc([N+](=O)[O-])cc4)ccnc23)cc1,107%
19,Nc1nn2c(-c3cc4cc(Br)ccc4oc3=O)ccnc2c1N=Nc1ccccc1,-11.2% (active)
